Common to all, as to test: NCI-60 one-dose screen, 48 h (100 = growth as untreated, 0 = no growth, -100 = all killed)
One experiment relates to HCT-15 colon. The following applies: 10 µM.
Another experiment relates to HT29 colon. To be noted: 10 µM.
In a further experiment the test system is SNB-75 CNS. To be noted: 10 µM.
The next experiment has as its system SNB-19 CNS. The following applies: 10 µM.
The next experiment relates to U251 CNS. To be noted: 10 µM.
The next experiment relates to PC-3 prostate. To be noted: 10 µM.
A further experiment has as its system SK-MEL-5 melanoma. The following applies: 10 µM.
Another experiment relates to UACC-62 melanoma. To be noted: 10 µM unless noted.
For another experiment, the system named is LOX IMVI melanoma. The following applies: 10 µM.
The next experiment concerns SK-MEL-28 melanoma. To be noted: 10 µM.
A further experiment concerns SK-MEL-2 melanoma. To be noted: 10 µM.
For another experiment, the system named is EKVX NSCLC. The following applies: 10 µM.
The subject of a further experiment is SN12C renal. To be noted: 10 µM.
For a further experiment, the system named is UO-31 renal. The following applies: 10 µM.
The test system of a further experiment is TK-10 renal. To be noted: 10 µM unless noted.
A further experiment has as its system ACHN renal. To be noted: 10 µM.
The next experiment concerns CAKI-1 renal. To be noted: 10 µM.
The next experiment relates to CCRF-CEM leukemia. The following applies: 10 µM.
Another experiment concerns MOLT-4 leukemia. The following applies: 10 µM.
For a further experiment, the system named is A498 renal. The following applies: 10 µM.

This is part of a sample that, as a whole, favours compounds with a hit. Of some 83,000 tested, about 20% had one in any assay.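 Each cell line was grown in a 96-well plate and treated with one concentration of compound for 48 hours. Values below 10 were considered active.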 Unmarked numbers belong to inactive results. Activity calls are given as the source filed them.

In the case of `COc1cc(/C=N\Nc2ccccc2)ccc1OC(=O)c1ccccc1`, the growth is 24.4% with HCT-15 colon; 72.5% in the experiment with HT29 colon; 85.4% in the experiment on SNB-75 CNS; 108% with SNB-19 CNS; 81.5% in the experiment on U251 CNS; 49.8% in the experiment with PC-3 prostate. In addition, the growth in the experiment with SK-MEL-5 melanoma was 74.7%; with UACC-62 melanoma, 24.4%; in the experiment on LOX IMVI melanoma, 3.86% (active); in the experiment with SK-MEL-28 melanoma it was 87.6%; in the experiment with SK-MEL-2 melanoma it was 64.3%; with EKVX NSCLC, 66.1%. Besides, the growth in the experiment with SN12C renal was 79.4%; with UO-31 renal it was 21.5%; with TK-10 renal, 96.2%; in the experiment with ACHN renal, 45.2%; in the experiment with CAKI-1 renal, 40.3%; with CCRF-CEM leukemia, 37.4%. Also, in the experiment with MOLT-4 leukemia, the growth is 38.5%.
As to `CC12CC3CC1C(C(=O)O2)C3C(=O)O` (stereo not drawn), the growth in the experiment with HCT-15 colon is 104%; in the experiment on HT29 colon, 98.9%; in the experiment with SNB-75 CNS, 102%; in the experiment on SNB-19 CNS, 98.6%; in the experiment on U251 CNS, 103%; with PC-3 prostate, 101%. Further, the growth is 104% in the experiment on SK-MEL-5 melanoma; 98.3% with UACC-62 melanoma; 99.7% in the experiment on LOX IMVI melanoma; 106% in the experiment on SK-MEL-28 melanoma; 94.7% with SK-MEL-2 melanoma; 105% in the experiment with EKVX NSCLC. For the same molecule, the growth in the experiment with SN12C renal was 105%; with UO-31 renal it was 93.5%; in the experiment with TK-10 renal, 94.5%; in the experiment on ACHN renal it was 105%; in the experiment on CAKI-1 renal, 102%; in the experiment with A498 renal, 106%. Besides, the results for the growth in the experiment with CCRF-CEM leukemia and in the experiment with MOLT-4 leukemia were 101% and 100%, respectively.
In the case of `CC1CCC(C(=O)O)N1` (stereo not drawn), the growth with HCT-15 colon was 110%; in the experiment on HT29 colon, 94.1%; in the experiment on SNB-75 CNS it was 83.3%; in the experiment on SNB-19 CNS, 102%; with U251 CNS, 96%; in the experiment with PC-3 prostate it was 99.2%. The growth in the experiment on SK-MEL-5 melanoma was 102%; in the experiment on UACC-62 melanoma it was 98.1%; in the experiment on LOX IMVI melanoma it was 99.2%; in the experiment with SK-MEL-28 melanoma it was 95.4%; with SK-MEL-2 melanoma, 91.5%; in the experiment with EKVX NSCLC, 107%. The growth is 92.7% in the experiment on SN12C renal; 76.5% with UO-31 renal; 101% in the experiment on TK-10 renal; 91.6% in the experiment with ACHN renal; 92.3% in the experiment with CAKI-1 renal; 84% in the experiment with A498 renal. Besides, the values for the growth with CCRF-CEM leukemia and with MOLT-4 leukemia were 101% and 87.8%, respectively.
Regarding `COc1cc(C2NC(=O)C(C#N)=C(Nc3cccc(C)c3)S2)ccc1O` (stereo not drawn), the growth was 111% in the experiment on HCT-15 colon; 107% with HT29 colon; 89.6% in the experiment on SNB-75 CNS; 102% with SNB-19 CNS; 103% with U251 CNS; 97.6% in the experiment with PC-3 prostate. The growth with SK-MEL-5 melanoma was 101%; in the experiment on UACC-62 melanoma it was 97.8%; in the experiment on LOX IMVI melanoma, 99.1%; with SK-MEL-28 melanoma, 103%; with SK-MEL-2 melanoma, 123%; in the experiment with EKVX NSCLC, 94.9%. For the same molecule, the growth in the experiment with SN12C renal was 90.3%; with UO-31 renal, 94.8%; with TK-10 renal it was 106%; in the experiment on ACHN renal, 101%; with A498 renal, 112%; in the experiment on CCRF-CEM leukemia, 76%. For the same molecule, the growth in the experiment on MOLT-4 leukemia is 93%.
As for `COc1ccc(C)cc1OC`, the growth in the experiment with HCT-15 colon was 104%; in the experiment with HT29 colon, 108%; with SNB-75 CNS, 104%; in the experiment with SNB-19 CNS it was 107%; with U251 CNS, 97.2%; in the experiment on PC-3 prostate it was 105%. Also, the growth in the experiment on SK-MEL-5 melanoma was 99.7%; in the experiment with UACC-62 melanoma it was 99.5%; in the experiment on LOX IMVI melanoma, 96.1%; in the experiment with SK-MEL-28 melanoma it was 115%; with SK-MEL-2 melanoma it was 112%; with EKVX NSCLC it was 108%. Besides, the growth in the experiment on SN12C renal is 99.3%; in the experiment with UO-31 renal, 89.8%; in the experiment with TK-10 renal, 104%; in the experiment on ACHN renal, 115%; in the experiment with CAKI-1 renal, 101%; with A498 renal it was 94.5%. Also, the growth in the experiment with MOLT-4 leukemia is 110%.
For the molecule `NC(=O)NC(=O)c1ccc(Cl)cc1`, the growth in the experiment on HCT-15 colon was 105%; in the experiment on HT29 colon, 94.3%; with SNB-75 CNS, 93.6%; with SNB-19 CNS, 111%; with U251 CNS, 106%; in the experiment on PC-3 prostate it was 96.5%. The growth in the experiment on SK-MEL-5 melanoma was 107%; in the experiment on UACC-62 melanoma, 96.1%; with LOX IMVI melanoma, 103%; with SK-MEL-28 melanoma, 119%; in the experiment on SK-MEL-2 melanoma, 92.2%; with EKVX NSCLC it was 101%. For the same molecule, the growth with SN12C renal was 104%; in the experiment with UO-31 renal, 77%; in the experiment with TK-10 renal, 100%; in the experiment on ACHN renal, 105%; with CAKI-1 renal it was 94.1%; in the experiment with A498 renal it was 102%. Moreover, in the experiment on MOLT-4 leukemia, the growth is 102%.
In the case of `CCOC(=O)c1cc2cccc(OC)c2oc1=O`, the growth in the experiment with HCT-15 colon is 97.3%; with HT29 colon, 113%; with SNB-75 CNS it was 99.5%; in the experiment with SNB-19 CNS, 105%; in the experiment on U251 CNS, 105%; in the experiment with PC-3 prostate, 106%. Also, the growth in the experiment with SK-MEL-5 melanoma is 105%; with UACC-62 melanoma it was 89.8%; in the experiment with LOX IMVI melanoma, 104%; in the experiment on SK-MEL-28 melanoma it was 116%; in the experiment with SK-MEL-2 melanoma, 74.9%; in the experiment on EKVX NSCLC it was 107%. For the same molecule, the growth with SN12C renal is 107%; with UO-31 renal it was 105%; with TK-10 renal, 110%; with ACHN renal, 117%; in the experiment with CAKI-1 renal, 132%; in the experiment on CCRF-CEM leukemia, 91.7%. For the same molecule, the growth in the experiment with MOLT-4 leukemia is 89.9%.
Turning to `O=C1C[C@H](c2ccccc2)[C@H](c2ccccc2)C1`, the growth was 102% with HCT-15 colon; 105% in the experiment with HT29 colon; 91.8% in the experiment with SNB-75 CNS; 96.1% in the experiment on SNB-19 CNS; 103% in the experiment on U251 CNS; 79.4% in the experiment on PC-3 prostate. In addition, the growth with SK-MEL-5 melanoma was 104%; in the experiment with UACC-62 melanoma it was 90.2%; with LOX IMVI melanoma, 102%; in the experiment on SK-MEL-28 melanoma, 109%; with SK-MEL-2 melanoma it was 93%; with EKVX NSCLC, 106%. For the same molecule, the growth with SN12C renal is 98.7%; with UO-31 renal, 81.9%; in the experiment with TK-10 renal, 94.2%; with ACHN renal it was 102%; with CAKI-1 renal it was 89.7%; in the experiment on CCRF-CEM leukemia, 95.1%. Further, the growth with MOLT-4 leukemia was 94.9%.
Consider `Cc1ccc(/C(C#N)=C/c2ccc3c(c2)OCO3)cc1`, for which the growth was 69.5% in the experiment with HCT-15 colon; 37.1% in the experiment on HT29 colon; 67.8% in the experiment on SNB-75 CNS; 88.4% in the experiment on SNB-19 CNS; 63.2% in the experiment on U251 CNS; 81.9% in the experiment on PC-3 prostate. Besides, the growth with SK-MEL-5 melanoma is 58.6%; with UACC-62 melanoma, 73.5%; in the experiment with LOX IMVI melanoma it was 74.9%; in the experiment on SK-MEL-28 melanoma it was 81.4%; with SK-MEL-2 melanoma, 43.3%; in the experiment with EKVX NSCLC, 87.3%. For the same molecule, the growth was 90.6% with SN12C renal; 64.3% in the experiment with UO-31 renal; 80.8% in the experiment with TK-10 renal; 95.3% in the experiment on ACHN renal; 53.6% in the experiment with CAKI-1 renal; 65.8% in the experiment with CCRF-CEM leukemia. The growth in the experiment with MOLT-4 leukemia is 63.6%.

The record behind these values is PubChem BioAssay (NCI).
